In assay [1] the test system is TRPC4 beta (transient receptor potential cation channel C4), mouse. In words: activators of mouse TRPC4 channel, confirmation, cell-based, Fluo4 calcium, HEK293 TRPC4beta/mu-opioid, duplicates, 10 µM (AID 2426;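 active means fluorescence ratio normalized to control raised more than 50% in primary screen plus both repeat runs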;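 on activation: percent rise of integrated ratio over buffer wells lacking compound which define 0%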). Particulars: Fluo4 calcium fluorescence, at 10 µM; active compounds read high.
The subject of assay [2] is transient receptor potential cation channel C4 beta (TRPC4), mouse. In words: activators of mouse TRPC4 channel, confirmation, cell-based, second round, Fluo4, HEK293 TRPC4beta/mu-opioid, 1 µM (AID 2461;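 active means primary screen active and over 50% activation in each of two duplicate runs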;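 on activation: 0% = wells without test compound as baseline of integrated fluorescence ratio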). Particulars: Fluo4 calcium fluorescence, at 1 µM; active compounds read high.
Assay [3] deals with TRPC4 (transient receptor potential cation channel C4 beta), mouse. As to the kind of experiment: positive allosteric modulators of mouse TRPC4, confirmation, cell-based, second round, Fluo-4, HEK293 TRPC4beta/mu-opioid, 1 µM (AID 2554;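 active means primary screen hit whose fluorescence ratio, in both repeats, exceeds the weak agonist control mean by 3 SD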). Particulars: DAMGO EC20, Fluo-4 calcium flux, at 1 µM; active compounds read high. For orientation: Calcium assays in cells follow changes in intracellular calcium, usually with a dye or a luminescent sensor.

The subject of assay [4] is TRPC4 beta (transient receptor potential cation channel C4), mouse. In words: positive allosteric modulators of mouse TRPC4, confirmation, cell-based, Fluo-4, HEK293 TRPC4beta/mu-opioid (AID 2555;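 active means primary screen hit whose calcium fluorescence ratio, in both repeats, exceeds the weak agonist control mean by 3 SD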). Particulars: DAMGO EC20, Fluo-4 calcium flux, at 10 µM; active compounds read high.
Assay [5] deals with Short transient receptor potential channel 4 (Mus musculus) (UniProt Q9QUQ5). As to the kind of experiment: inhibitors of mouse TRPC4 channel, confirmation, cell-based, Fluo4, HEK293 TRPC4beta/mu-opioid (AID 2636). The note with it: DAMGO, Fluo4 calcium flux, at 10 µM; active compounds read high.
Chain of Short transient receptor potential channel 4 (Mus musculus) (Q9QUQ5 whole entry, looked up): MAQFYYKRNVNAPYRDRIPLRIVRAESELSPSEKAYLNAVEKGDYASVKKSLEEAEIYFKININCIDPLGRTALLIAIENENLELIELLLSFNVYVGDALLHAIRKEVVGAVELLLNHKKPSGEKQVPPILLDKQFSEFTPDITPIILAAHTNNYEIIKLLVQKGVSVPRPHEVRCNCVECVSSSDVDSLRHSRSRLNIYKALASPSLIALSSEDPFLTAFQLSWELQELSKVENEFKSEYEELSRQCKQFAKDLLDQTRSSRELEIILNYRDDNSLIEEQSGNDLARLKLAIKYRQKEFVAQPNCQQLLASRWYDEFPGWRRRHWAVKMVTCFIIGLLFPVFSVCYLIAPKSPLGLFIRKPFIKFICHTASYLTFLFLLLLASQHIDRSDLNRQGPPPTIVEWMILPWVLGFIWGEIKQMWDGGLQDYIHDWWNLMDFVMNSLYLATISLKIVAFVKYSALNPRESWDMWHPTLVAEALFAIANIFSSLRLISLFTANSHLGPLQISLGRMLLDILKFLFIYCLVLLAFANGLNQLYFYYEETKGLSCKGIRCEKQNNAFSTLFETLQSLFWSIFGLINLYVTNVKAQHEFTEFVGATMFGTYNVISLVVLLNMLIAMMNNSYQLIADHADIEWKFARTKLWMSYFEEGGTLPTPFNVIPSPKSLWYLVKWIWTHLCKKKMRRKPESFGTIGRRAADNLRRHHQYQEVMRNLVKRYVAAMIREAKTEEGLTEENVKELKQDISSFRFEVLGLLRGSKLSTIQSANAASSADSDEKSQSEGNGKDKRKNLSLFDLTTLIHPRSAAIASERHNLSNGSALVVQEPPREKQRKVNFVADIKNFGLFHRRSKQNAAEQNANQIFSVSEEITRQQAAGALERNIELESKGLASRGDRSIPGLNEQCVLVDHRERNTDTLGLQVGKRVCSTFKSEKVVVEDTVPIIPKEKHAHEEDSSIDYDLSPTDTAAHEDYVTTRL
For assay [6] the target is unchanged. In words: inhibitors of mouse TRPC4 channel, confirmation, cell-based, second round, Fluo4, HEK293 TRPC4beta/mu-opioid, 1 µM (AID 2637;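 active means calcium signal ratio cut to more than 3 SD under the fully stimulated control mean yet still positive, in both repeats and the primary screen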). The note with it: Fluo4 calcium flux, DAMGO, at 1 µM; active compounds read high.
Assay [7] has the same target. In words: TRPC4 positive allosteric modulators, dose response, cell-based, HEK293 TRPC4/mu-opioid, Fluo-4 calcium, EC20 DAMGO (AID 434941;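 active means earlier screen potentiator hit that boosts the TRPC4 ion channel at some dose, with a dose response; inactive means no potentiation, no dose response, or not a prior hit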;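 further: calcium entry triggered by an EC20 dose of DAMGO at the co-expressed mu-opioid receptor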).
Assay [8] shares this target. As to the kind of experiment: mouse TRPC4 channel inhibitors, dose response, cell-based, HEK293 TRPC4/mu-opioid, Fluo-4 calcium (AID 434942;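 active means primary screen inhibitor hit that blocks the TRPC4 channel at some tested dose, yielding a dose curve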).
Assay [9] has as its target Short transient receptor potential channel 6 (Mus musculus) (UniProt Q61143). As to the kind of experiment: inhibition of mouse TRPC6 channel, confirmation, selectivity assay for TRPC4 inhibitor project, cell-based, HEK293, membrane potential dye, duplicate (AID 434948;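 active means active in primary screen and both duplicates, each dropping signal beyond three positive-control SD with fluorescence still positive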). Particulars: HEK293 TRPC6, membrane potential dye fluorescence, at 10 µM, stimulated with maximal-effect acetylcholine; active compounds read high.

The target is the same in assay [10]. In words: activation of mouse TRPC6 channel, confirmation, selectivity assay for TRPC4 activator project, cell-based, HEK293, membrane potential dye, duplicate (AID 434950;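 active means membrane potential signal rise above negative control mean plus 3 SD in both duplicates, also active in the earlier TRPC4 screen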;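 on activation: 0% = buffer only wells and 100% = acetylcholine maximal-effect wells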). Particulars: HEK293 TRPC6, membrane potential fluorescence, at 10 µM; active compounds read high.
Assay [11] has the same target. In words: TRPC6 potentiation by TRPC4 potentiator hits, confirmation, selectivity assay for TRPC4 potentiator project, HEK293 cells, membrane potential dye, duplicate (AID 434952;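 active means compound raising the membrane signal above positive-control mean plus 3 SD in both repeats, and a primary screen hit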). Particulars: HEK293 TRPC6, membrane potential dye fluorescence, at 10 µM, maximal acetylcholine added after compound; active compounds read high.
Assay [12] addresses Short transient receptor potential channel 4 (Mus musculus) (UniProt Q9QUQ5). In words: calcium flux activators in TRPC4/5HT1a cells, counter-screen for TRPC4 activator project, cell-based, second counter screen, HEK293 TRPC4/5HT1a, Fluo-4 (AID 434977;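 active means calcium signal rise above buffer-control mean plus 5 SD in both duplicates, and also a hit in the primary screen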;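 on activation: plate controls were assay buffer for no effect and maximal serotonin response for full effect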). The note with it: Fluo-4 calcium flux, at 10 µM; active compounds read high.
Assay [13] in a line: calcium flux inhibitors in TRPC4/5HT1a cells, confirmation, counter-screen for TRPC4 inhibitor project, cell-based, second counter screen, HEK293 TRPC4/5HT1a, Fluo-4 (AID 434978;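 active means primary screen active whose calcium signal fell more than 3 SD beyond the full-serotonin control mean in both duplicate plates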;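 further: serotonin given first at submaximal then at maximal dose after compound preincubation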). Particulars: Fluo-4 calcium flux, at 10 µM, serotonin added to trigger calcium flux; active compounds read high.
For assay [14], the system named is TRPC4 (mouse), co-expressed with 5HT1a in HEK293. As to the kind of experiment: calcium flux potentiators in TRPC4/5HT1a cells, confirmation, counter-screen for TRPC4 potentiator project, cell-based, second counter screen, HEK293 TRPC4/5HT1a, Fluo-4 (AID 434979;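 active means signal rise over 3 SD above mean of control wells given weak agonist, in both repeats and first screen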). Particulars: Fluo-4 calcium flux, at 10 µM, serotonin added at its EC20 dose; active compounds read high.
Assay [15] is described as follows: calcium flux activation in mu-opioid HEK293 cells, confirmation, counter-screen for TRPC4 activator project, cell-based, HEK293 mu-opioid receptor line (AID 449723;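 active means hit in primary screen, with calcium signal over 5 SD above buffer well mean in both duplicates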;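 further: counter screen cells carry the mu-opioid receptor alone and lack TRPC4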). Particulars: Fluo-4 calcium fluorescence, at 10 µM; active compounds read high.
Assay [16] can be described thus: calcium flux enhancement in mu-opioid HEK293 cells, confirmation, counter-screen for TRPC4 allosteric potentiator project, cell-based, HEK293 mu-opioid receptor line (AID 449724;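 active means calcium signal rise more than 3 SD above the low-dose agonist control mean, in both duplicate plates and the primary screen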;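 further: HEK293 cells carrying mu-opioid receptor only with no TRPC4 channel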). Particulars: Fluo-4 calcium flux, at 10 µM, compound added before EC20 DAMGO stimulus; active compounds read high.

In PubChem BioAssay one finds activation and outcome data, which are given here for 15 compounds.

For part of these data: Measured potencies and affinities stand elsewhere. The source made the active and inactive calls.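 How the source made its calls, unless noted: active means calcium signal cut by more than 3 SD below the full-agonist control yet still positive, in both repeats and the earlier primary screen; inactive means the rest.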

Chain of Short transient receptor potential channel 6 (Mus musculus) (Q61143 whole entry, looked up): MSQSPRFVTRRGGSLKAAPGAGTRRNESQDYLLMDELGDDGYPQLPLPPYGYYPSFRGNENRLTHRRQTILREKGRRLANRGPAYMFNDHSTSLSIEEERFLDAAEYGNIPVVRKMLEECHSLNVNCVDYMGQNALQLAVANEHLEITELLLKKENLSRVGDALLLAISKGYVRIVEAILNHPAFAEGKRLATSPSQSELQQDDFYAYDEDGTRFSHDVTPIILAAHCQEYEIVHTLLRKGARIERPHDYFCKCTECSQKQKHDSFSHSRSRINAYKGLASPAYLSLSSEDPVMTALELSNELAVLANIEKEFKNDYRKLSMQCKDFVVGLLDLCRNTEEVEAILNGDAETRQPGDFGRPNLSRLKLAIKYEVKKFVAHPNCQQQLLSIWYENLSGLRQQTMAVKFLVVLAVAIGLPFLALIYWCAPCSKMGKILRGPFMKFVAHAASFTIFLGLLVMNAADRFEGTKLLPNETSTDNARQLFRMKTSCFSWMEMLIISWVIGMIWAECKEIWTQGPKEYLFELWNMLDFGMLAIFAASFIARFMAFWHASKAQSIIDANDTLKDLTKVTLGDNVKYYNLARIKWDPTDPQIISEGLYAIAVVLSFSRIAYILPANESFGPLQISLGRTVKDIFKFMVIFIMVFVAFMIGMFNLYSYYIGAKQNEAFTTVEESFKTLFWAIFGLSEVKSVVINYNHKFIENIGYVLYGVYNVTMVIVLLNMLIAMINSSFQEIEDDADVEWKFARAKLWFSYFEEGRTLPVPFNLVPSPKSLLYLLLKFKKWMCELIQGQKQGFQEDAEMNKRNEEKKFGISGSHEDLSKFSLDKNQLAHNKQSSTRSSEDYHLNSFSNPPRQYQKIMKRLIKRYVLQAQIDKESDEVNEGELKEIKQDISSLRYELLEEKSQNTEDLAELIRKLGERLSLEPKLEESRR

As to `CN1CCN(c2ccc(NC(=O)c3ccc(-c4cccc([N+](=O)[O-])c4)o3)cc2)CC1`, in assay [1], the activation was 87% (active). For the same compound, the result in assay [2], in [3], in assay [4], in assay [5], in [6] and in assay [7] was inactive. The result in [8], in assay [9], in assay [10], in assay [11], in [12] and in assay [13] was inactive. Moreover, the outcome in [14], in assay [15] and in assay [16] was inactive.
As to `COc1ccc(C(CNC(=O)C2CCN(S(=O)(=O)c3ccc(F)cc3)CC2)N(C)C)cc1` (stereo not given), in assay [1], the activation was 149% (active). Also, the result in assay [2], in assay [3], in assay [4], in assay [5], in assay [6] and in assay [7] was inactive. The result in [8], in assay [9], in [10], in [11], in assay [12] and in [13] was inactive. Besides, the result in assay [14], in assay [15] and in [16] was inactive.
`CN(C)C(CNC(=O)Cc1ccc([N+](=O)[O-])cc1)c1ccccc1` (stereo not given): the activation is 161% (active) in assay [1] and 124% (active) in [2]. The result in [3], in [4], in assay [5], in assay [6], in assay [7] and in [8] was inactive. Besides, the outcome in assay [9], in assay [10], in assay [11], in assay [12], in assay [13] and in assay [14] was inactive. Further, the result in [15] and in assay [16] was inactive.
As to `CN(C)CCNC(=O)c1c(NC(=O)c2ccccc2)sc2c1CCCC2`, the activation in assay [1] was 161% (active). Further, the outcome in [2], in assay [3], in assay [4], in [5], in assay [6] and in [7] was inactive. The outcome in assay [8], in assay [9], in [10], in [11], in [12] and in [13] was inactive. Moreover, the result in assay [14], in assay [15] and in assay [16] was inactive.
Consider `Cc1ccc(C)c(-n2cc(CNCCCn3cccn3)c(-c3ccccc3)n2)c1`, for which the activation in assay [1] was 288% (active); in assay [2], 129% (active); in assay [10], 48.5% (active); in assay [12], 29.9% (active). Also, the result in assay [3], in [4], in assay [5], in [6], in assay [7] and in assay [8] was inactive. Also, the compound was classed as inactive in assay [9], in assay [11], in assay [13], in assay [14], in assay [15] and in [16].
Turning to `CC(C)(C)C(=O)NC(=S)NNC(=O)c1sc2ccccc2c1Cl`, the activation is 323% (active) in assay [1]; 96% (active) in assay [2]; 36.5% (active) in [10]; 148% (active) in assay [12]; 136% (active) in assay [15]. Moreover, the result in assay [3], in [4], in [5], in assay [6], in [7] and in [8] was inactive. The compound was classed as inactive in assay [9], in [11], in [13], in assay [14] and in assay [16].
On to `COc1ccc(C(CNC(=O)Cc2cccs2)N(C)C)cc1` (stereo not given), for which the activation was 102% (active) in assay [1], 103% (active) in assay [2] and 36.5% (active) in [10]. Moreover, the outcome in [3], in assay [4], in [5], in assay [6], in assay [7] and in assay [8] was inactive. Also, the compound was classed as inactive in assay [9], in [11], in assay [12], in [13], in assay [14] and in assay [15]. Further, the result in assay [16] was inactive.
Turning to `CCCCN(CC)CCCNC(=O)Cn1nc(Cc2cccnc2)c2ccccc2c1=O`, the values for the activation in assay [1] and in assay [12] were 86% (active) and 28.3% (active), respectively. Besides, the outcome in assay [2], in assay [3], in assay [4], in [5], in assay [6] and in assay [7] was inactive. For the same compound, the outcome in assay [8], in assay [9], in [10], in assay [11], in assay [13] and in [14] was inactive. Besides, the result in assay [15] and in assay [16] was inactive.
As for `O=C1NCN(c2ccccc2)C12CCN(CCCC(c1ccc(F)cc1)c1ccc(F)cc1)CC2`, the outcome in assay [1], in assay [2], in [3], in assay [4], in assay [5] and in assay [6] was inactive. For the same compound, the result in [7], in assay [8], in assay [9], in assay [11], in assay [12] and in assay [13] was inactive. In addition, the result in [14], in assay [15] and in assay [16] was inactive. Besides, in assay [10], the activation was 31% (active).
Regarding `CN(C)C(CNC(=S)Nc1ccc(Cl)cc1)c1cccnc1` (stereo not given), the result in assay [1], in assay [3], in assay [4], in [5], in assay [6] and in assay [7] was inactive. The outcome in assay [8], in assay [9], in assay [10], in [11], in assay [12] and in [13] was inactive. Further, the result in assay [14], in [15] and in [16] was inactive. In addition, in assay [2], the activation is 118% (active).
For `Cc1onc(-c2ccccc2)c1C(=O)NNC(=S)NC(=O)c1ccc2c(c1)OCO2`, the activation in [1] was 55% (active); in assay [12] it was 56.5% (active). Moreover, the outcome in assay [2], in assay [3], in [4], in [5], in [6] and in assay [7] was inactive. Also, the result in assay [8], in [9], in [10], in assay [11], in [13] and in assay [14] was inactive. Further, the outcome in [15] and in [16] was inactive.
Take `Cc1ccccc1C(=O)NNC(=S)NC(=O)c1cccs1`: the activation in assay [1] is 139% (active); in assay [12] it was 109% (active); in assay [15], 30.1% (active). In addition, the result in [2], in assay [3], in [4], in assay [5], in assay [6] and in [7] was inactive. Moreover, the result in assay [8], in assay [9], in [10], in assay [11], in assay [13] and in assay [14] was inactive. In assay [16], the outcome was inactive.
In the case of `CCN1CCN(c2c(Cl)cccc2NC(=O)c2ccc([N+](=O)[O-])cc2)CC1`, the activation in assay [1] was 80% (active); in assay [12], 7.83% (active). For the same compound, the outcome in assay [2], in assay [3], in assay [4], in assay [5], in [6] and in assay [7] was inactive. The outcome in assay [8], in [9], in [10], in assay [11], in assay [13] and in [14] was inactive. For the same compound, the outcome in assay [15] and in assay [16] was inactive.
On to `CC(=O)c1ccc(S(=O)(=O)NCc2ccc(C(=O)NCC(c3ccccc3)N(C)C)cc2)cc1` (stereo not given), for which the activation in assay [1] is 127% (active); in assay [2], 99% (active); in assay [10], 33% (active). Besides, the result in assay [3], in [4], in [5], in [6], in assay [7] and in assay [8] was inactive. Besides, the compound was called inactive in assay [9], in assay [11], in assay [12], in assay [13], in assay [14] and in assay [15]. For the same compound, in assay [16], the outcome was inactive.
In the case of `COc1ccc2c(Cl)c(-c3nnc4n3CCCCC4)sc2c1`, the activation is 117% (active) in assay [1] and 52% (active) in assay [10]. In addition, the result in assay [2], in assay [3], in [4], in assay [5], in [6] and in [7] was inactive. Also, the result in [8], in assay [9], in assay [11], in assay [12], in assay [13] and in assay [14] was inactive. Moreover, the outcome in assay [15] and in assay [16] was inactive.
